Shown are actives, neighbours in structure and some others; about 6.9% of the full set was active somewhere.
SW480 rereplic – DNA re-replication induction in SW480 cells | SW480 DNA re-replication, Hoechst DNA content imaging, 48 h | Potency, µM (top dose mostly 46.1 µM), without a hit: top-dose re-replication activation, hits mostly activators | hit rate 1.8% among 340,000 | AID 624297; note: potency is the fitted concentration of half-maximal effect; % of control where 0% means no effect; nearly all actives have a fitted effect of over 55% in size
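250 cells/well; 23 nL cpd via pin tool; 48 hr, 37 C, 5% CO2; Hoechst 40 min; imager read of total nuclear intensity, ex 405/em 500-530 nm.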
Vif-APOBEC3F blk – blocks the Vif interaction with APOBEC3F. AID 602313. HeLa A3F-eYFP + Vif (tagged APOBEC3F with the HIV-1 protein that degrades it), YFP fluorescence increase. Potency, µM (top dose mostly 46.1 µM), for the others: top-dose activity, negative = active. hit rate 0.2% among 390,000; note: potency is the fitted concentration of half-maximal effect; % of control where 0% means no effect; nearly all actives have a fitted effect of over 65% in size
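HeLa cells stably expressing A3F-eYFP plus Vif, plated and incubated overnight at 37 deg C, then exposed to compounds overnight at 37 deg C. Blocked degradation read as raised yellow fluorescence (Ex 488/Em 500-530).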
Giardia kill – kills Giardia lamblia | Giardia lamblia trophozoite viability | activity change, % at 7.66 µM, hits read low | hit rate 0.15% among 340,000 | AID 540267; in the data active = activity change below about -80%; inconclusive = between about -30% and that limit;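 note: parasites exposed to compound for two days anaerobically before the ATP read; % is set by controls: 0 for no effect and ±100 for the full control effect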
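Killing of trophozoites was scored by loss of ATP luminescence after a 48 hrs anaerobic exposure to compounds at 37 deg C, using 100 cells per well.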
MCF10A rerep – DNA re-replication induction in MCF 10a cells; MCF 10A DNA re-replication, Hoechst nuclear intensity, 48 h; AID 624296; hit rate 2.9% among 350,000; Potency, µM (series often up to 46.1 µM), for inactives: at the top dose activity, positive = re-replication, actives largely listed as activators; note: potency is the fitted concentration of half-maximal effect; % of control where 0% means no effect; nearly all actives have a fitted effect of over 50% in size
IL1B secr inh – blocks inflammasome-driven IL-1 beta release; THP-1 LPS/ATP IL-1B secretion, AlphaLISA, 16 h; hits give low values; activity change, % at 57.5 µM; hit rate 4.7% among 360,000; AID 743279; in the data active = activity change below about -50%; inconclusive = mostly about -30% to -49%; note: % is set by controls: 0 for no effect and ±100 for the full control effect
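Secreted IL-1B measured by AlphaLISA bead assay after 16 h compound exposure of THP-1 cells; compounds (final up to 57.5 uM) added 1 h before LPS (250 ng/mL) and ATP (1.25 mM) stimulation; lower signal means less secretion.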
Vif-APOBEC3G blk – inhibitors of Vif-APOBEC3G interaction; HeLa A3G-eYFP + Vif (tagged APOBEC3G with the HIV-1 protein that degrades it), YFP fluorescence, overnight; hit rate 0.076% among 410,000; Q9HC16; Potency, µM (highest dose often 46.1 µM), for inactives: at the highest dose activity, negative = active, usual class: inhibitors; note: potency is the fitted concentration of half-maximal effect; % is set by controls: 0 for no effect and ±100 for the full control effect; nearly all actives have a fitted effect of over 60% in size
Target sequence (Q9HC16 whole entry, looked up): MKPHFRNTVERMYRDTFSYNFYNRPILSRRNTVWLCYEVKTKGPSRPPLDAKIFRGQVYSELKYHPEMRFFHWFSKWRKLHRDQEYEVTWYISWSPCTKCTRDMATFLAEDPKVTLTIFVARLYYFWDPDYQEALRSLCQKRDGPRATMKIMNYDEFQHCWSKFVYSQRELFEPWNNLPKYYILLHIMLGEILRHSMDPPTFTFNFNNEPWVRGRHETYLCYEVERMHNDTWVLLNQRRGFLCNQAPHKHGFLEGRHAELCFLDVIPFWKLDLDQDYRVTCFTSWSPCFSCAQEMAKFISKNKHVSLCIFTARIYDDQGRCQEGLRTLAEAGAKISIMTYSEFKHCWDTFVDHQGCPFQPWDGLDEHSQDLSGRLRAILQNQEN
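Read-out is eYFP fluorescence (Ex 488/Em 500-530) from Vif-expressing HeLa A3G-eYFP cells; more signal means A3G escaped Vif-mediated degradation. Cells plated overnight, compound pinned in, incubated overnight at 37 deg C.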
An asterisk follows results filed as active; i = inactive; ? = inconclusive; nt = not tested or not shown; [ ] = remark or other dose. Unless noted, calls come from the whole dose curve; as a rule, active = well fitted curve in the direction sought with a large enough effect; inconclusive = small, poorly fitted or top-dose-only effect, or another doubt; inactive = no such curve, though single readings can be large; an effect the other way counts as inactive or inconclusive.

SMILES	SW480 rereplic	Vif-APOBEC3F blk	Giardia kill	MCF10A rerep	IL1B secr inh	Vif-APOBEC3G blk
NC(COCc1ccccc1)c1csc(NC(=O)Nc2cccc(C(F)(F)F)c2)n1 (configuration not stated)	nt	nt	nt	nt	-55*	3%
CC(C(=O)OCC(=O)c1ccc([N+](=O)[O-])cc1)N1C(=O)C2C3CCC(C3)C2C1=O (configuration not stated)	9%	5%	7	?	-5	1%
Cn1nnnc1SCc1ccc(C(=O)Nc2ccccc2F)cc1	-36%	-3%	-7	-7%	-28	-5%
Cn1c(=O)[nH]c(=O)c2c1nc(N1CCNCC1)n2Cc1ccccc1	?	-2%	6	0%	13	0%
O=C1C(=O)c2c(ccc3ccccc23)-c2ccccc21	9.2µM*	9%	0	1.8µM*	-87*	-11%
CC(C)NC(=S)N/N=C/c1ccc(C(C)(C)C)cc1	-4%	?	-1	?	-68*	-4%
O=C(CSc1nnc(-c2c[nH]c3ccccc23)o1)N1c2ccccc2CCc2ccccc21	-6%	0%	-5	-2%	-68*	1%
Cn1nnnc1Sc1ncnc2scc(-c3ccc(C(F)(F)F)cc3)c12	6%	0%	6	2.1µM*	nt	?
N#CCSc1nc2c(sc(=S)n2Cc2ccco2)c(=O)n1-c1ccc(F)cc1	17%	-12%	5	18%	-53*	2%
CCOc1cc(C(=O)Nc2ccc3oc(-c4ccc(CC)cc4)nc3c2)cc(OCC)c1OCC	nt	2%	nt	nt	nt	2%
COC(=O)c1ccc(/C=N/Nc2nc(C)c(C)s2)cc1	?	-9%	0	23µM*	nt	1%
Cc1cccc(CNS(=O)(=O)c2ccc(-c3coc(C)n3)cc2)c1	nt	-3%	nt	nt	nt	1%
CCc1ccc(OCC(=O)Nc2ccc(-c3cc4ccccc4oc3=O)c(OC)c2)cc1	2.3µM*	0%	8	-37%	7	?
Cc1cc(C)c(OCC(=O)Nc2cccc(NC(=O)c3ccco3)c2)c(Br)c1	1%	-7%	11	1%	-55*	4%
CCOC(=O)C1CCCN(C(=S)NC(=O)c2cc(Br)ccc2Cl)C1 (configuration not stated)	16µM*	10%	-18	7%	28	-3%
COc1cccc2c3c(c(C)nc12)CCN3c1ccccc1	1%	-2%	5	0%	-93*	1%
CCC(CO)[n+]1c(C)cc(/C=C2\Sc3ccccc3N2Cc2ccccc2)cc1C (configuration not stated)	?	11µM*	2	?	-104*	13µM*
O=[N+]([O-])c1ccc(/C=N/n2cnc3ccccc32)s1	4.1µM*	?	?	?	-74*	?
COc1ccc(C(=O)NCCNc2nc3c(C)cccc3cc2C#N)cc1OC	2.6µM*	3%	2	0.58µM*	-27	2%
Cc1c(NC(=O)c2ccc(Br)o2)cccc1-c1nc2ccccc2o1	nt	-2%	nt	nt	nt	3%
COc1cccc(-n2c(C)cc(/C=C3/C(=N)N4C(=NC3=O)SN=C4S(C)(=O)=O)c2C)c1	5%	-6%	-12	16µM*	41	3%
CC(C)n1cc(/C=N/NC(=O)COc2cccc3cccnc23)c2ccccc21	0%	4%	1	?	-78*	?
O=S(=O)(Cc1ccccc1)N1CCN(c2nc(-c3cccs3)nc3ccccc23)CC1	nt	nt	3	nt	nt	nt
COc1c2ccccc2nc2ccccc12	23µM*	-10%	12	?	7	2%
CCOc1ccc2[nH]c3c(N4CCc5ccccc5C4)ncnc3c2c1	?	6%	7	9.2µM*	nt	?
SMILES	SW480 rereplic	Vif-APOBEC3F blk	Giardia kill	MCF10A rerep	IL1B secr inh	Vif-APOBEC3G blk
CCn1cnc2c(=O)oc3ccc(S(=O)(=O)N4CCN(c5cc(C)ccc5C)CC4)cc3c21	nt	0%	nt	nt	nt	1%
Cc1ccc(NC(=O)C2SC(=Nc3ccccc3)C(C(=O)Nc3ccc(Cl)cc3)=C2N)cc1 (configuration not stated)	-8%	-13%	9	21µM*	-16	3%
CCN(c1ccccc1)S(=O)(=O)c1ccc(C(=O)Nc2nnc(C3CC3)o2)cc1	?	?	12	1%	80	1%
COc1cc(OC)cc(C(=O)Nc2sc3c(c2C(N)=O)CCC3)c1	?	0%	30	0.58µM*	?	0%
CCCCN(CCCC)c1ccc(C=Nc2ccc(/C=C/c3ccnc4ccccc34)cc2)cc1C	nt	nt	nt	nt	nt	-19%
CCOC(=O)c1[nH]c2ccccc2c1NC(=O)CC(C)C	?	-3%	-13	9%	-14	0%
CC(C)c1nn2c(=O)cc(COC(=O)c3ccc(NC(=O)c4cccs4)cc3)nc2s1	nt	-1%	nt	nt	nt	3%
Clc1ccc(/C=C/c2ccc3ccccc3n2)c(Cl)c1	nt	nt	nt	nt	nt	6%
COc1ccc(C(=O)NCCNc2nc3c(C)cccc3cc2C#N)cc1	15%	-3%	-21	18µM*	?	-5%
CCN(Cc1ccccc1)C(=O)c1[nH]c2ccc(OC)cc2c1C	1%	-5%	17	13%	?	-7%
CCOc1ccc(CC(=O)NC2CC(=O)N(c3cccc(F)c3)C2)cc1 (configuration not stated)	nt	1%	nt	nt	nt	-6%
Cc1cccnc1C(c1ccc(F)cc1)N(C)C(=O)C1CCN(CCCOc2ccc(F)cc2)CC1 (configuration not stated)	nt	nt	nt	nt	?	6%
Cc1ccccc1-c1nc2c(=O)n(C)c(=O)nc-2n(C)n1	nt	nt	-86*	nt	nt	-4%
Cc1[nH]c(C(=O)O)c(C#N)c1C(=O)c1ccccc1	-5%	0%	-5	0%	11	2%
CCOC(=O)N1CCc2c(sc3c2c(=O)n(Cc2ccccc2)c(=O)n3CC(=O)Nc2ccc(C)cc2C)C1	nt	-5%	nt	nt	nt	-8%
CC(C)OC(=O)CC(=O)CSc1nc2c(c(-c3cccs3)c1C#N)CCC2	17%	-6%	11	21µM*	11	-7%
CC(C)c1ccc(-c2nn(-c3ccccc3)cc2C(=O)NCC2CCCO2)cc1 (configuration not stated)	-586%	-34%	3	?	-80*	-4%
COc1ccc(N2C(=O)C(CC(=O)Nc3ccc(F)cc3)N(CCC3=CCCCC3)C2=O)cc1 (configuration not stated)	nt	-2%	nt	nt	nt	5%

Bioassay records: PubChem BioAssay, National Center for Advancing Translational Sciences (NCATS)
